RecA splice inh – Mtb RecA intein splicing inhibitors, primary screen, biochemical, fluorescence, HTS; actives 0.75% (n = 290,000); cell-free RecA intein splicing; inhibition, % (concentration not given with the values); Protein RecA (Mycobacterium tuberculosis (strain ATCC 25618 / H37Rv)), P9WHJ3; in the data active = inhibition above about 30%;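 also: 0% = vehicle wells and 100% = reference inhibitor control wells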
Rv3671c inh – Rv3671c serine protease inhibitors, primary screen, biochemical, fluorescence polarization, M. tuberculosis H37Rv; P9WHR9; AID 2606, 2010; actives 0.048% (n = 320,000); inhibition, % at 5.96 µM; in the data active = inhibition above about 38%;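 also: extracellular domain of Rv3671c used as enzyme; 0% = enzyme with DMSO and 100% = no enzyme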
FadD28 FP inh – inhibitors of FadD28 bisubstrate probe binding, primary screen, biochemical, fluorescence polarization, single point | actives 0.22% (n = 360,000) | Mycobacterium tuberculosis FadD28 fatty-acid-AMP ligase | inhibition, % at 12.5 µM | AID 588549, 2011; in the data active = inhibition above about 8.5%, passing the limit was not always enough
Y pestis TopoI – Yersinia pestis topoisomerase I inhibitors, primary screen, biochemical, cleavage product accumulation, plate reader, single point | actives 0.064% (n = 360,000) | DNA topoisomerase I (Yersinia pestis CO92) | Y. pestis Topo-I cleavage product accumulation | activity, % at 10 µM; in the data active = activity above about 50%, passing the limit was not always enough
Mtb BioA inh – M. tuberculosis BioA enzyme inhibitors, primary screen, biochemical, plate reader, single point, HTS; inhibition, % at 9.99 µM; actives 0.096% (n = 360,000); AID 602481, 2012; purified M. tuberculosis BioA enzyme; 7,8-diaminopelargonic acid synthase BioA (Mycobacterium tuberculosis); in the data active = inhibition above about 40%
UGM FP inh – M. tuberculosis UGM enzyme inhibitors, primary screen, biochemical, fluorescence polarization, single point. inhibition, % at 10 µM. actives 0.06% (n = 320,000). purified UGM, fluorescence polarization probe displacement. UDP-galactopyranose mutase (Mycobacterium tuberculosis (strain ATCC 25618 / H37Rv)), …; in the data active = inhibition above about 10%, passing the limit was not always enough
Active calls of the source: *; ? = inconclusive; . = no result given. Sampled rows, rich in hits. Any-hit rate of the full collection: about 0.82%.

SMILES	RecA splice inh	Rv3671c inh	FadD28 FP inh	Y pestis TopoI	Mtb BioA inh	UGM FP inh
O=C(C[C@H]1CC[C@H](NC(=O)Cc2ccccn2)[C@H](CO)O1)NCCc1ccncc1	.	.	.	.	-2.1	.
O=C1c2ccccc2C(=O)c2cc(S(=O)(=O)Nc3ccccc3)ccc21	32.4*	12.6	1.2	-17.0	-1.7	-1.0
COc1cccc(/C=N/Nc2nc(C)cc(=O)[nH]2)c1OC	-2.0	11.7	13.3*	-1.0	0.7	0.0
CCSc1ccc2c(c1)N(CCCN1CCN(C)CC1)c1ccccc1S2	.	5.4	-2.2	-5.4	4.4	-3.1
Cc1noc(C)c1NC(=O)Nc1ccc2c(c1)C(=O)N([C@@H](C)CO)C[C@@H](C)[C@H](CN(C)Cc1ccc(Oc3ccccc3)cc1)O2	.	.	.	.	1.4	.
CCOc1ccc2c(c1)C(NC(C)=O)C(=O)N2CCN1CCOCC1 (centres undefined)	43.0*	.	-2.2	2.5	0.5	0.3
CCCCC[C@H](O)/C=C/[C@@H]1[C@@H](C/C=C\CCCC(=O)OC)[C@@H](O)C[C@H]1O	40.6*	7.0	-4.0	4.2	0.6	-4.7
COc1ccc(-n2c(=O)c3ccccc3c3ccccc3c2=O)cc1	31.0*	2.3	-2.8	-0.3	0.5	-0.3
O=C(NCCc1ccccc1)c1ccc2nc(-c3ccco3)c(-c3ccco3)nc2c1	-31.9	0.7	0.3	6.4	-0.7	1.5
COc1ccc(-c2nc3c(c(=O)[nH]c(=O)n3Cc3ccccc3)n2Cc2ccccc2)cc1	-1.4	-13.0	-2.7	64.5*	-2.9	-2.8
COc1ccc(S(=O)(=O)c2cnc3ccccc3n2)cc1	35.2*	-3.3	0.8	2.3	0.1	3.2
COc1cc(C2C(C#N)=C(N)Oc3n[nH]c(-c4cccs4)c32)cc(OC)c1O (centres undefined)	10.9	-8.2	0.1	7.3	0.3	0.1
Cc1ccc(CNC(=O)C(Cc2ccccc2)NS(=O)(=O)c2cccs2)cc1 (centres undefined)	-1.6	-7.9	15.7*	13.9	4.9	-0.7
CC(C)C(=O)N1CCN(c2nc(-c3ccc(Cl)cc3)cs2)CC1	.	4.6	1.1	52.5*	.	-0.2
Cc1cccc(NC(=O)CN2C(=O)N/C(=C\c3ccc(-c4cccc(C(=O)O)c4)o3)C2=O)c1	-37.3	-2.6	42.7*	0.4	.	2.9
C[C@@H]1CCCCO[C@H](CN(C)S(C)(=O)=O)[C@@H](C)CN([C@H](C)CO)C(=O)c2cc(NC(=O)Nc3ccccc3)ccc2O1	.	.	.	.	1.3	.
C/C(=N\NC(=O)c1ccccc1O)C1C(=O)c2ccccc2C1=O	27.1	22.2	?	-6.6	2.5	0.5
O=C(O)c1cccc(-c2ccc(/C=N/Nc3ccc([N+](=O)[O-])cc3)o2)c1	-4.7	5.8	23.1*	-7.0	1.9	0.9
O=S(=O)(Cc1ccccc1)c1cnc2ccccc2n1	30.3*	-11.9	-3.9	6.3	1.4	0.2
O=C(C[C@@H]1CC[C@H]2NC[C@@H](O)COC[C@@H]2O1)Nc1ccccc1	.	.	.	.	-1.2	.
Cc1ccc(Cn2ccc(NC(=O)c3cc(-c4cccs4)on3)n2)cc1	-1.4	2.8	0.2	87.0*	-0.5	-1.8
COc1cc(/C=C2\S/C(=N/S(=O)(=O)c3ccc(C)cc3)NC2=O)c([N+](=O)[O-])cc1OC	-2.9	19.0	3.4	-1.6	.	-0.7
CCC(C)NC(=O)c1c(N)n(Cc2ccc3c(c2)OCO3)c2nc3ccccc3nc12 (centres undefined)	41.4*	-10.6	0.3	-4.2	-3.7	0.9
COC(=O)Cn1cc(C=C2C(=O)N(C)C(=O)N(C)C2=O)c2ccccc21	2.1	-12.1	.	.	.	13.7*
Cc1ccc(-n2nc(C)c3c2OC(N)=C(C#N)C3c2ccccc2F)cc1 (centres undefined)	43.3*	-13.8	-0.2	-6.2	-1.0	0.2
SMILES	RecA splice inh	Rv3671c inh	FadD28 FP inh	Y pestis TopoI	Mtb BioA inh	UGM FP inh
COc1ccc(NS(=O)(=O)c2ccc3c(c2)[C@H]2C=CC[C@H]2[C@@H](c2ccc(C(=O)O)cc2)N3)cc1	18.6	25.3	32.2*	-25.4	2.0	0.8
Cn1nc([N+](=O)[O-])nc1S(C)(=O)=O	9.8	.	-4.0	2.2	.	.
Cc1cccc(/C=N/NC(=O)C(C)Nc2cccc3ccccc23)n1 (centres undefined)	74.7*	12.3	-1.9	-1.5	-2.8	-0.4
CCc1ccccc1Nc1ccc(C(=O)O)cc1N	4.5	-2.7	4.9	4.9	2.0	1.8
CCOC(=O)CSc1n[nH]c(NC(=O)CC)n1	3.0	-7.5	-1.0	-11.5	.	-4.5
C=C(C)C(O)Cc1c(OC)ccc(C(=O)/C=C/c2ccc(O)cc2)c1O (centres undefined)	.	-6.1	-5.8	-10.9	-1.2	.
CC(C)NC(=O)Nc1ccc2c(c1)C(=O)N([C@H](C)CO)C[C@H](C)[C@@H](CN(C)Cc1ccncc1)OCCCC[C@H](C)O2	.	.	.	.	-2.4	.
CSc1ccc(-c2nc3cnccn3c2Nc2ccc3c(c2)OCO3)cc1	9.3	-0.3	1.5	4.0	61.5*	-3.4
CCOc1ccc(N=Nc2ccc(O)c3ncccc23)cc1	-0.3	.	-0.2	-2.4	0.7	0.8
Cc1c(C(=O)O)cccc1-c1ccc(/C=N/n2cnnc2)o1	0.5	-1.1	0.6	4.3	1.3	0.7
Clc1ccc(-c2nc3cnccn3c2Nc2ccc3c(c2)OCO3)cc1	3.8	4.0	-2.1	5.7	12.0	-1.7
CCOc1ccccc1CNC(c1ccccc1)c1ccccc1	10.8	2.1	-3.1	52.4*	-1.4	-1.2
C[C@@H]1CN([C@@H](C)CO)C(=O)c2cc(NC(=O)CCCN(C)C)ccc2O[C@@H](C)CCCCO[C@H]1CN(C)Cc1ccccc1	.	.	.	.	0.0	.
CC1(C)C(/C=C/C=C/C=C/C=C2\N(CCCCS(=O)(=O)O)c3ccc4ccccc4c3C2(C)C)=[N+](CCCCS(=O)(=O)[O-])c2ccc3ccccc3c21	.	-86.7	11.7*	43.3	0.4	0.5
Cn1nc([N+](=O)[O-])nc1Sc1nnc(-c2ccccc2)o1	31.7*	0.1	-3.9	0.8	-0.4	-3.0
CC1=C(C#N)C(=O)NC(=O)/C1=C\c1ccc(-c2cc(C)c(C)cc2[N+](=O)[O-])o1	7.7	.	14.7*	1.7	3.0	.
CC(Cc1ccc(O)cc1)NCC(O)c1ccc(O)c(O)c1 (centres undefined)	.	.	8.2*	-5.7	-1.2	.
CCCOc1cccc(-c2nc3ccccc3c(=O)o2)c1	43.2*	8.6	-4.9	13.2	.	3.6
Cc1nn(C(=O)c2ccco2)c(C)c1Sc1ccc(Cl)cc1	0.2	-3.3	0.0	-2.5	.	0.8
